Experimental data reported in PubChem BioAssay AID1159580 (chemical genetic matrix, 2015).
Among all 5,500 compounds or so, about 2,000 (36%) were called active. Not shown: some 18% with an inconclusive outcome. Cut-off read from the data, not from the text of the source: active = normalized growth mostly below about 0.91 (no sharp cut-off); inconclusive = no clear call, values can overlap the other calls; inactive = mostly above about 0.92. Some of the results follow.

Assay: chemical genetic growth profiling, strain panel (AID 1159580);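 note: tested at 20 µM; growth read once vehicle control cultures reached saturation at 30 °C; 1 = growth at the plate median or of vehicle wells; lower values mean less growth of the strain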
Conditions: S. cerevisiae deletion strains, growth OD

Measured: normalized growth

CCCCCCCCCCCCC/C=C/[C@@H](O)[C@@H](N)CO
inactive: locus YAL040C, strain CLN3, hits give low values 0.984 | locus YDR363W, strain ESC2, hits give low values 0.929 | locus YER002W, strain NOP16, hits give low values 1.02 | locus YGR078C, strain PAC10, hits give low values 1.01 | locus YMR307W, strain GAS1, hits give low values 1.02 | locus YNL153C, strain GIM3, hits give low values 0.844 | locus YNL197C, strain WHI3, hits give low values 1.1 | locus YNL224C, strain SQS1, hits give low values 1.06 | locus YOR083W, strain WHI5 (second series), hits give low values 1.11
active: locus YAL013W, strain DEP1, hits give low values 0.877 | locus YCL061C, strain MRC1 (second series), hits give low values 0.925 | locus YDR150W, strain NUM1, hits give low values 0.848 | locus YGR229C, strain SMI1, hits give low values 0.172 | locus YJR075W, strain HOC1, hits give low values 0.644 | locus YNL175C, strain NOP13, hits give low values 1.19 [resistant] | locus YPL055C, strain LGE1, hits give low values 0.757 | locus YPL241C, strain CIN2, hits give low values 0.926
